Assay results reported in PubChem BioAssay (NCI).
About 79,000 compounds went through this panel and 15% of them were active in at least one assay; those are over-represented in the sample as a whole. Values without a mark were called inactive. The source made the active and inactive calls. No stated cut-off is given here; in the data, active means growth inhibition above about 70%; inactive means the rest.

How the values were obtained:
[1] = NCI Yeast Anticancer Drug Screen. Data for the rad50 strain (AID 155);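 further: 0% = growth of vehicle-only cultures of the same strain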; details: S. cerevisiae rad50 strain growth inhibition; at 50.0 µM; active compounds read high
In short: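 Relative growth inhibition (compound vs vehicle) was measured in yeast with a defined repair-gene alteration.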

[2] = NCI Yeast Anticancer Drug Screen. Data for the mec2-1 strain (AID 157); details: S. cerevisiae mec2-1 strain, at 50.0 µM, active compounds read high
In short: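 Vehicle-treated cultures served as reference for growth inhibition of compound-exposed mec2-1 yeast.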

[3] = NCI Yeast Anticancer Drug Screen. Data for the sgs1 mgt1 strain (AID 161);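 further: 0% = growth of cultures given vehicle only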; details: S. cerevisiae sgs1 mgt1 strain, at 50.0 µM, active compounds read high
In short: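 Test agents were incubated with a DNA-repair-mutant yeast strain. Growth was then read and compared against vehicle-treated controls.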

[4] = NCI Yeast Anticancer Drug Screen. Data for the cln2 rad14 strain (AID 165);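 further: 0% = growth equal to vehicle treated cultures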; details: S. cerevisiae cln2 rad14 strain, at 50.0 µM, active compounds read high
In short: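 Each compound was tested on cln2 rad14 yeast. Inhibition of growth was calculated against vehicle-exposed controls.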

[5] = NCI Yeast Anticancer Drug Screen. Data for the bub3 strain (AID 167); details: S. cerevisiae bub3 mutant strain, at 50.0 µM, active compounds read high
In short: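 Screening used yeast with an engineered genetic alteration affecting cell cycle control. Compound-exposed cultures were compared with vehicle cultures, and reduced growth was taken as inhibition.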

[6] = NCI Yeast Anticancer Drug Screen. Data for the mlh1 rad18 strain (AID 175); details: S. cerevisiae mlh1 rad18 strain growth inhibition; at 50.0 µM; active compounds read high
In short: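 Vehicle-treated cultures served as the reference for growth inhibition in a yeast strain carrying DNA damage repair alterations exposed to each compound.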

| Structure (SMILES) | growth inhibition [1] | growth inhibition [2] | growth inhibition [3] | growth inhibition [4] | growth inhibition [5] | growth inhibition [6] |
| --- | --- | --- | --- | --- | --- | --- |
| Oc1ccc2c(c1)-c1ccccc1C2 | 38.8% | 2.9% | -4.5% | 17.2% | 37.3% | 29.9% |
| O=C1C=CC(=Nc2ccc3c(c2)C(=O)c2cc(F)ccc2-3)O1 | -0.35% | -6.7% | 9.2% | -2.15% | 1.35% | 5.3% |
| N#Cc1nc(COCc2ccccc2)oc1N | -19.9% | -12.5% | -5.45% | 1.75% | -19.5% | -10.9% |
| O=c1c2ccccc2nnn1O | 12.8% | 0.2% | 4.55% | -23.1% | -5.95% | 6.45% |
| Cc1cc(=O)c2c(F)ccc(F)c2[nH]1 | 0% | 4.5% | 13.9% | -36.4% | -7.85% | 12.7% |
| NCC1OCOC2C(C(=O)O)OCOC12 (stereo unspecified) | 10.6% | 2.6% | 14.3% | -16% | 3.8% | -3.7% |
| COc1ccccc1C1OC(C)C(C)O1 (stereo unspecified) | -16.1% | -10.7% | -7.35% | 5.5% | -25.9% | -16.3% |
| O=c1[nH]c2cc([N+](=O)[O-])ccc2nc1/C(=N\Nc1ccccc1)C(O)c1ccc2c(c1)OCO2 (stereo unspecified) | 26.5% | 5.4% | 21.6% | 29.4% | 10.2% | 41.1% |
| N#CCN1C(=O)c2ccccc2C1=O | 6% | -2.85% | 1.45% | 2.15% | 3.15% | -15.8% |
| NC(=S)N/N=C1\CCCCC1C(O)(C(F)(F)Cl)C(F)(F)Cl (stereo unspecified) | -26.2% | -33.8% | -19.1% | -8.9% | -11.5% | -25.2% |
| N#CCCC(CC#N)S(=O)(=O)O (stereo unspecified) | 14.3% | 1.65% | -7.75% | -54.6% | 15.7% | -13.1% |
| O=C(O)CC(NC(=O)/C(=C/c1ccccc1)NC(=O)c1ccccc1)C(=O)O (stereo unspecified) | -2.45% | 0.65% | 2.95% | 6.85% | 25.1% | -22.1% |
| CCOC(=O)[C@]1(Br)CC[C@]1(Br)C(=O)OCC | 16.2% | -12.7% | -4.95% | 10% | -29.1% | -62.8% |
| CCN(CC)CC(C)(C)C(O)c1ccc(OC)c2ccccc12 (stereo unspecified) | -6.15% | 7.3% | 17.9% | -26.8% | 9.45% | 8.8% |
| CN1CCC(CNc2ccccc2)CC1 | 3.6% | -0.5% | 6.05% | -20.5% | 14.5% | 3.45% |
| NC(N)=NNC(=O)C(=O)O | -4.5% | -7.9% | 3.85% | -19.5% | -7.6% | 7.9% |
| OC1CC2COCC2CC1O (stereo unspecified) | 22.6% | 1.7% | 11.1% | 6.9% | 4.4% | 10% |
| CCc1cccc(C(C)(C)C)c1NC(=S)NC=C(C#N)C#N | 27.9% | -11.6% | 36.8% | 26.8% | 17.6% | 45.8% |
| CCCCSc1n[nH]c(=O)nc1N | -5.5% | -7.95% | -3.1% | -11.3% | -11.6% | 3.9% |
| CCOC(=O)C(N=Nc1ccccc1)C(=O)c1ccccc1 (stereo unspecified) | 23.4% | -2.75% | 50.7% | -22.1% | 38.8% | 28.5% |
| COc1nc(N)c2[nH]cnc2n1 | 0.95% | 21.4% | 2.05% | 21.4% | 5.15% | 3.4% |

| Structure (SMILES) | growth inhibition [1] | growth inhibition [2] | growth inhibition [3] | growth inhibition [4] | growth inhibition [5] | growth inhibition [6] |
| --- | --- | --- | --- | --- | --- | --- |
| CCOCCN(CCOCC)c1ncnc2[nH]ncc12 | 9.15% | 5.15% | 9.95% | -25.2% | 21.6% | 10.6% |
| CC12CCC3C(CC=C4CC(O)CCC43C)C1CCC(=O)N2 (stereo unspecified) | 5.2% | -3.55% | -10.2% | 7.95% | -10.2% | -1% |
| COc1ccccc1-n1c(O)c(N=Nc2ccc(Cl)cc2)c(=O)n(-c2ccc(I)cc2)c1=S | 45.4% | 10% | 36% | -9% | 1.25% | 27.1% |
| Brc1ccc(C=C2c3ccccc3-c3ccccc32)cc1 | -11.1% | -8% | -16.4% | 6.85% | 7.65% | 1.95% |
| CCOc1ccc(Nc2nc(C(Cl)(Cl)Cl)cc(C(Cl)(Cl)Cl)n2)cc1CN(CC)CC | 98.2% (active) | 99.1% (active) | 99% (active) | 98.1% (active) | 98% (active) | 98.8% (active) |
| CC1=NN(c2ccccc2)C(=O)/C1=C(\[O-])c1ccccc1.CC1=NN(c2ccccc2)C(=O)/C1=C(\[O-])c1ccccc1.CC1=NN(c2ccccc2)C(=O)/C1=C(\[O-])c1ccccc1.[Fe+3] | 1.8% | -5.75% | -15.1% | -16.7% | -2.9% | 4.45% |
| COc1ccc(C(C#N)C(=O)CCC(=O)C(C#N)c2ccc(OC)c(OC)c2)cc1OC (stereo unspecified) | 28.3% | 2.9% | -8.65% | -15.3% | -2.8% | 26.8% |
| COC(=O)/C=C(\C(=O)OC)c1cc(C)c2cc(C(C)C)ccc(C)c1-2 | 4.25% | -22.2% | 13% | 13.8% | -7.5% | 17.9% |
| CC(C)CNC(=O)C(=O)NCC(C)C | -4.65% | -9.7% | -1.6% | -41.5% | -21.4% | -2.4% |
| O=S(=O)(OCCCC1CC2C=CC1C2)c1ccc(Br)cc1 (stereo unspecified) | -1.7% | -12.2% | -17.6% | -7.05% | 1.85% | 2.45% |
| CO/C(=N\N=C\c1cc(OC)ccc1OC)c1ccncc1 | 0.6% | -13.2% | -23.6% | 10.7% | -38.8% | -11.2% |
| CC(=O)Oc1ccc2c(OC(C)=O)c(C)cc(OC(C)=O)c2c1 | 26.3% | 5.6% | 20.9% | 3.8% | 19.1% | 24.4% |
| COC(=O)CCc1nc2ccccc2c(=O)[nH]1 | 6.45% | 1.05% | -6.05% | -35.8% | -14.9% | -12.4% |
| COc1ccc(C(C)=O)cc1C=O | 1.4% | 9.65% | -2.65% | -13.2% | -20.1% | 16.2% |
| O=S(=O)(O)CNc1ccc(Cl)cc1 | 15.8% | -12.7% | 4.05% | -29.7% | -23.1% | 4.05% |
| COc1cccc(C(N)=O)c1OC | 3.35% | 8.05% | -10.9% | -22.4% | 11.7% | -15.2% |
| CC(=O)NC(CCCNC(=O)OCc1ccccc1)C(=O)NCc1ccccc1 (stereo unspecified) | -9.1% | -20.9% | -30% | -1.35% | -16.9% | -36% |
| CC(=O)N(CN1C(=O)CCC1C(=O)O)c1ccccc1Cl (stereo unspecified) | 10.3% | 14.4% | -13.6% | -4.35% | -3.85% | -40.5% |
| O=C(O)c1cccc(CO)c1O | 3.25% | -10.5% | -12.7% | -17.4% | 6.75% | 4.4% |
| C=CC[Si](CC=C)(CC=C)OCC | 22.5% | -17.6% | 4.05% | 7% | -6% | 17.4% |
